Results from PubChem BioAssay (EPA / NIEHS).
Activity calls are given as the source filed them. How the source made its calls: active means hit-call score of the fitted dose curve at least 0.9, where 1 is the maximum; inactive means score below 0.9.

read-out: Interferon-gamma inducible Protein 10 (IP10), CXCL10 (gene 3627); assay: BSK_KF3CT_IP10: BioMAP Diversity Plus: KF3CT Assay for Interferon-gamma inducible Protein 10 (IP10) Biomarker Activity (AID 2283068); conditions: primary human keratinocytes with fibroblasts; actives raise or lower the signal
Experimental: BSK_KF3CT is a cell-based, multiplexed-readout assay that uses keratinocytes and foreskin fibroblasts, a human skin primary cell co-culture, with measurements taken at 24 hours after chemical dosing in a 96-well plate.BSK_KF3CT_IP10 is an assay component measured in the BSK_KF3CT assay. It measures IP-10 antibody related to regulation of gene expression using ELISA technology.Data from the assay component BSK_KF3CT_IP10 was analyzed into 1 assay endpoint. This assay endpoint, BSK_KF3CT_IP10, was analyzed with bidirectional fitting relative to DMSO as the negative control and baseline of activity. Using a type of binding reporter, gain or loss-of-signal activity can be used to understand changes in the signaling as they relate to the gene CXCL10. Furthermore, this assay endpoint can be referred to as a primary readout, because this assay has produced multiple assay endpoints where this one serves a signaling function. To generalize the intended target to other relatable targets, this assay endpoint is annotated to the cytokine intended target family, where the subfamily is chemotactic factor.
The levels of cell surface (or secreted, indicated by the prefix "s") biomarker endpoints were measured by ELISA. Overt cytotoxicity to cells in confluent adherent cultures (all systems other than the BT system) was assessed by measuring total protein levels using sulforhodamine B (SRB) staining in parallel cultures at the time of biomarker measurements, indicated as SRB endpoints. For proliferation assays for adherent cell types, individual cell types are cultured at sub-confluence and relative cell numbers quantified by SRB staining at time points optimized for each system (48 h: 3C and CASM3C systems; 72 h: BT and HDF3CGF systems; 96 h: SAg system). SRB was performed by staining cells with 0.1% SRB after fixation with 10% TCA and reading wells at 560 nm.Viability and proliferation of PBMC (T cells) was quantified by Alamar Blue reduction for the SAg and BT systems. For PBMC viability (referred to as PBMC Cytotoxicity within the assay endpoint names), cells were plated (75,000/well in a 96-well plate) and then chemical samples added for 1 h before addition of activators, SEB and TSST-1 (20 ng/mL final concentration each). Cells were incubated for 90 h. Then, Alamar Blue (20 uL/well) (Invitrogen, Cat DAL1100) was added for 6 h, and the plates were read with a fluorescence microplate reader at 546/580 nm (excitation/emission). For PBMC proliferation, cells were plated and activated as above but incubated for only 16 h prior to addition of Alamar Blue. Plates were read after 6 h.

Row | Structure (SMILES) | outcome | AC50
1 | C[C@H]1C[C@@H]2[C@H]([C@@H](O)C[C@@]3(C)[C@H]2CC[C@]3(O)C(=O)CO)[C@@]2(C)C=CC(=O)C=C12 | inactive | –
2 | Cc1ccc(Nc2ccc(O)c3c2C(=O)c2ccccc2C3=O)cc1 | inactive | –
3 | Cc1cc(C2(c3cc(C)c(O)cc3C)OS(=O)(=O)c3ccccc32)c(C)cc1O | inactive | –
4 | CCC(=O)OCc1ccccc1 | inactive | –
5 | C=CCOC(=O)CCC1CCCCC1 | inactive | –
6 | O=C(O)c1cn(C2CC2)c2cc(N3CCNCC3)c(F)cc2c1=O | inactive | –
7 | CC(C)(COC(=O)c1ccccc1)COC(=O)c1ccccc1 | inactive | –
8 | OC[C@H]1O[C@H](O[C@]2(CCl)O[C@H](CCl)[C@@H](O)[C@@H]2O)[C@H](O)[C@@H](O)[C@H]1Cl | inactive | –
9 | Cc1ccc(O)c(C(C)(C)C)c1 | – | 37.5 µM (active)
10 | COc1cc(C=O)ccc1OC(=O)C(C)C | inactive | –
11 | CC[Si](OC(C)=O)(OC(C)=O)OC(C)=O | inactive | –
12 | CCCCCCCCC=O | inactive | –
13 | CCn1c2ccccc2c2cc(N)ccc21 | inactive | –
14 | CCCCC(CC)COCCC#N (stereo not given) | – | 5.08 µM (active)
15 | CC(=O)[C@H]1CC[C@H]2[C@@H]3CC=C4C[C@@H](O)CC[C@]4(C)[C@H]3CC[C@]12C | inactive | –
16 | CCCCCCCCCCCCCCCCCC(=O)OCC(CC)CCCC (stereo not given) | inactive | –
17 | O=[N+]([O-])c1cc(C(F)(F)F)ccc1Cl | inactive | –
18 | NCCNCCN | inactive | –
19 | CC(C)Oc1ccccc1O | inactive | –
20 | Cc1ccc2n[nH]nc2c1 | inactive | –

Row | Structure (SMILES) | outcome | AC50
21 | c1ccc2c(c1)c1cccc3ccc4cccc2c4c31 | inactive | –
22 | O=C=NC1CCC(CC2CCC(N=C=O)CC2)CC1 (stereo not given) | inactive | –
23 | CCCCC/C=C/C=C/C=O | – | 29.4 µM (active)
24 | O=C(O)C[C@H](O)C[C@H](O)/C=C/c1c(C2CC2)nc2ccccc2c1-c1ccc(F)cc1 | inactive | –
25 | Nc1cc([N+](=O)[O-])ccc1Cl | inactive | –
26 | O=C1OC2(c3cc(Br)c(O)c(Br)c3Oc3c2cc(Br)c(O)c3Br)c2c(Cl)c(Cl)c(Cl)c(Cl)c21 | – | 7.41 µM (active)
27 | CNC[C@H](O)c1cccc(O)c1 | inactive | –
28 | CCCCC(CC)COC(=O)/C=C\C(=O)OCC(CC)CCCC (stereo not given) | inactive | –
29 | O=P(c1ccccc1)(c1ccccc1)c1ccccc1 | inactive | –
30 | O=C(O)c1cn(-c2ccc(F)cc2)c2cc(N3CCNCC3)c(F)cc2c1=O | inactive | –
31 | Nc1cc([N+](=O)[O-])ccc1O | inactive | –
32 | CCCCCCCCCC=O | – | 11.9 µM (active)
33 | OC1OC[C@@H](O)[C@H](O)[C@H]1O (stereo not given in full) | inactive | –
34 | CC(C)c1ccc(C(C)C)cc1 | inactive | –
35 | c1ccc2sc(SN(C3CCCCC3)C3CCCCC3)nc2c1 | inactive | –
36 | COC(=O)c1ccc(C)cc1 | inactive | –
37 | CCc1c(C)cc(N)c(CC)c1N | inactive | –
38 | C=C[Si](OCC)(OCC)OCC | inactive | –
39 | CN(CCOc1ccc(CC2SC(=O)NC2=O)cc1)c1ccccn1 (stereo not given) | inactive | –
40 | CC(=O)Nc1ccccc1O | inactive | –
